Our source for the Potency, outcome and activity change, negative = inhibition values is PubChem BioAssay (NCATS).

Structures are written as SMILES. Inconclusive results are not listed. A number with no mark means an inactive call. Activity calls are given as the source filed them. Calls follow the shape of the dose curve; as a rule, active = well fitted curve in the direction sought with a large enough effect; inconclusive = small, poorly fitted or top-dose-only effect, or another doubt; inactive = no such curve, though single readings can be large; an effect the other way counts as inactive or inconclusive.

The target of test [1] is N-terminal Xaa-Pro-Lys N-methyltransferase 1 (Homo sapiens) (UniProt Q9BV86). Kind of test: qHTS Assay for Inhibitors of N-terminal methyltransferase 1 (NTMT1): LOPAC validation of the NTMT1 SAHH-coupled ThioGlo3 Assay (AID 1347143).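 Also: SAH from peptide methylation measured as thiol fluorescence via SAHH coupling and ThioGlo3; nearly all actives have a fitted effect of over 70% in size.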 Also: potency is read from the fitted curve at half-maximal effect. As to activity change, negative = inhibition: % is scaled to controls: 0 for no effect and ±100 for the full control effect. Summed up: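 Recombinant human NTMT1 (125nM) was pre-incubated 1 min at room temperature with compounds over a concentration range, then a mix of 100uM SAM, 10uM SAHH and 15uM ThioGlo3 (concentrations in added reagent) was added. ThioGlo3 fluorescence (ex 340/em 450nm) after 30 min was normalized to the initial reading.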
On the technique in general: qHTS replaces the single test concentration by a dilution series.

Test [2] concerns Zika virus NS2B-NS3 protease (unlinked). The experiment in a line: Optimization of GU AMC qHTS for Zika virus inhibitors: Unlinked NS2B-NS3 protease assay (AID 1347151). Also: nearly all actives have a fitted effect of over 80% in size. Also: potency is read from the fitted curve at half-maximal effect.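 As to activity change, negative = inhibition: series mostly up to about 52 µM; 0% = no-inhibitor control and -100% = no-enzyme control.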 Summed up: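 Fluorescence read-out (340 nm ex / 450 nm em) of AMC peptide cleavage, taken immediately and after 15 min at room temperature (~20% conversion). Enzyme was the unlinked NS2B–NS3 complex at 25 nM in Tris pH 8.0 buffer.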

Test [3] has as its system Zika virus NS2B-NS3 protease. Kind of test: Primary screen GU AMC qHTS for Zika virus inhibitors (AID 1347154). Also: nearly all actives have a fitted effect of over 70% in size. Also: potency is read from the fitted curve at half-maximal effect.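 As to activity change, negative = inhibition: 0% = no-inhibitor control and -100% = no-enzyme control.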 In short, it runs like this:
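Unlinked Zika NS2B hydrophilic domain–NS3 protease complex at 25 nM in 10 mM Tris-HCl pH 8.0, 0.01% Tween 20, with an AMC peptide substrate. Fluorescence change (340/450 nm) over 15 min at room temperature, normalized to controls, fitted to 4-parameter Hill.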

Test [4] deals with Zika virus NS2B-NS3 protease (unlinked complex). Kind of test: Primary screen GU Rhodamine qHTS for Zika virus inhibitors: Unlinked NS2B-NS3 protease assay (AID 1347159). Also: % is scaled to controls: 0 for no effect and ±100 for the full control effect; nearly all actives have a fitted effect of over 60% in size. Summed up: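 Compounds, tested up to 114 microM, were incubated for 15 minutes with 25 nM unlinked NS2B-NS3 protease at pH 8.0. Cleavage of 1.5 microM Rhodamine110 substrate was then followed by fluorescence for 15 minutes.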

Test [5] deals with Zika virus NS2B-NS3 protease (linked construct). Kind of test: Primary screen NINDS Rhodamine qHTS for Zika virus inhibitors (AID 1347160). Also: nearly all actives have a fitted effect of over 55% in size. As to activity change, negative = inhibition: % is scaled to controls: 0 for no effect and ±100 for the full control effect. To be noted: outcome: dose series up to 57.1 µM unless noted. In short, it runs like this: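 Percent inhibition, normalized to uninhibited and enzyme-free controls, is fitted to a 4-parameter Hill equation. Fluorescence change comes from a 15-min cleavage of 1.5 microM bis-peptide Rhodamine110 substrate by 25 nM linked NS2B-NS3 at room temperature.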

Test [6] has as its target Lysine-specific demethylase 5B (Homo sapiens) (UniProt Q9UGL1). The experiment in a line: Optimization screen for KDM5B Histone Demethylases FDH coupled qHTS against the LOPAC library (AID 1347166). Also: 0% is about no effect. In short, it runs like this: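 KDM5BDeltaAP (200nM final) preincubated 10 min with compound, then 12.5uM H3K4Me3, 25uM a-ketoglutarate, ascorbate, Fe(II), NAD+ and FDH added; 50mM HEPES pH 7.5, 0.01% Tween-20. NADH fluorescence (340/450 nm) change over 30 min, room temperature.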

Test [7] is described as follows: qHTS to identify inhibitors of the type 1 interferon - major histocompatibility complex class I in skeletal muscle: primary screen against the NCATS LOPAC collection (AID 1347405).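 Also: lytic HiBiT luminescence reporting HLA-B protein level.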 Also: potency is read from the fitted curve at half-maximal effect. As to activity change, negative = inhibition: % is scaled to controls: 0 for no effect and ±100 for the full control effect. In short, it runs like this: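 Luminescence from HiBiT fused to endogenous HLA-B in CRISPR-engineered human myoblasts served as the read-out. Cells received 4.0 ng/ml IFN-beta plus compound (seven concentrations, 1:4.3 steps, highest 46 uM final) for 24 hrs before lytic detection.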

Test [8] is described as follows: qHTS of pediatric cancer cell lines to identify multiple opportunities for drug repurposing: Confirmatory screen for SK-N-SH cells (AID 1347129).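 Also: cells exposed to compound for 48 h before viability read; nearly all actives have a fitted effect of over 60% in size.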 Also: potency is read from the fitted curve at half-maximal effect. Summed up: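 Viability after 48 h compound treatment at 37C, 500-1,000 cells/well, read as ATP luminescence with CellTiter-Glo. Primary screens used 11-point (MIPE, 0.78 nM-46 µM) or 8-point (NPC, 0.59 nM-46 µM) final concentrations; follow-up screens used 11-point dilutions.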

A short description of test [9]: qHTS to identify inhibitors of the type 1 interferon - major histocompatibility complex class I in skeletal muscle: primary screen against the NCATS Pharmaceutical Collection (AID 1347407).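 Also: luminescence of HiBiT knocked into endogenous HLA-B as interferon-induced MHC class I level.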 Also: potency is read from the fitted curve at half-maximal effect. As to activity change, negative = inhibition: % is scaled to controls: 0 for no effect and ±100 for the full control effect. Summed up:
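HLA-B HiBiT myoblasts, dexamethasone-free growth medium + 4 ng/ml IFN-b; compounds pinned 1 h after seeding, […] from 46 uM; 24 h, 37 C, 5% CO2; lytic HiBiT detection, 10 min RT, luminescence.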

Chain of Lysine-specific demethylase 5B (Homo sapiens) (Q9UGL1 whole entry, looked up): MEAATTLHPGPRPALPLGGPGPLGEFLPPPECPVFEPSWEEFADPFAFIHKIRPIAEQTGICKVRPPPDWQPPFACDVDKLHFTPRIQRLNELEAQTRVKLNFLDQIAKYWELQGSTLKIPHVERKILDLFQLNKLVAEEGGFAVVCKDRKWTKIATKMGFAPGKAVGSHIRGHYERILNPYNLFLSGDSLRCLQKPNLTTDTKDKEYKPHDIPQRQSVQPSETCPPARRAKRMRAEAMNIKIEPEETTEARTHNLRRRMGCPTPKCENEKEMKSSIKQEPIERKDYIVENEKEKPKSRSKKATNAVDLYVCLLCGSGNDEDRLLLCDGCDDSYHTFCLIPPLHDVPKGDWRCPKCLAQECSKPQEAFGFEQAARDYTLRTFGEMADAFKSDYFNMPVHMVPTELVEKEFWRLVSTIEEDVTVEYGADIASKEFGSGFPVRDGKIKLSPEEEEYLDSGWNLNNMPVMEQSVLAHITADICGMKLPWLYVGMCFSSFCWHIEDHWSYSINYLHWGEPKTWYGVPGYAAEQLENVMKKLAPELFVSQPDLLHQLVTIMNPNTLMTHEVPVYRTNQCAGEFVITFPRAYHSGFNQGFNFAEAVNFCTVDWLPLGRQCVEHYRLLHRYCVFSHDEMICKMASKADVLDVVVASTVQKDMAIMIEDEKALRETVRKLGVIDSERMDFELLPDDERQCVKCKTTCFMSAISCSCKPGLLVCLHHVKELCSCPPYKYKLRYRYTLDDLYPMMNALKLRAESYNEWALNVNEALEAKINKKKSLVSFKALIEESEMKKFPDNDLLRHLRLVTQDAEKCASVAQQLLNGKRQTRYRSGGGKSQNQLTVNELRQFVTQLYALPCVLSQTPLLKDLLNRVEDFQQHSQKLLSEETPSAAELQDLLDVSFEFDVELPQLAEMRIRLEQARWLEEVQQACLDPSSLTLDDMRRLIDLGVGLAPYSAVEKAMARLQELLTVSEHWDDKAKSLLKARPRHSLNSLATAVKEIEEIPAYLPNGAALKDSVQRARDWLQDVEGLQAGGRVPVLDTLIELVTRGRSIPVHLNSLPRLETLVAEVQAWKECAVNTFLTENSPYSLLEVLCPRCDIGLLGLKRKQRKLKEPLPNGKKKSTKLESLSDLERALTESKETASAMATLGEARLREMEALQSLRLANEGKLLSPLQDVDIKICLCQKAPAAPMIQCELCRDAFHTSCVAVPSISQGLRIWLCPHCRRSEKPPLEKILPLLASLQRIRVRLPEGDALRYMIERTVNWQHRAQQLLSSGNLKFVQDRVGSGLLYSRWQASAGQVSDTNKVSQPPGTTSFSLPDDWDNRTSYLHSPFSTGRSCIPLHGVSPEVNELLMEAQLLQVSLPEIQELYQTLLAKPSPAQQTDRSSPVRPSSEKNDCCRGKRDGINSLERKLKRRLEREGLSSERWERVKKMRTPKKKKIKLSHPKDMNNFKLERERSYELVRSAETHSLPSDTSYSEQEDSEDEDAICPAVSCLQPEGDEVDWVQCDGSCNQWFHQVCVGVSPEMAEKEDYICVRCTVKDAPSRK
Chain of N-terminal Xaa-Pro-Lys N-methyltransferase 1 (Homo sapiens) (Q9BV86 whole entry, looked up): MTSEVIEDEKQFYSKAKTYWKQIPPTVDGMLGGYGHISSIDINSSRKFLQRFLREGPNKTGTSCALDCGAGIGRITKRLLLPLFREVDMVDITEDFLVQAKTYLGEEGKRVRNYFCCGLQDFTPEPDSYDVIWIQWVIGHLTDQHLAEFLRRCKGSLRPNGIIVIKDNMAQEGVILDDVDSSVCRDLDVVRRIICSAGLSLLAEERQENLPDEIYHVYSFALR

Regarding `COc1ccccc1N1CCN(CCN2C(=O)CC3(CCCC3)CC2=O)CC1`, the Potency in [1] is 56.2 µM (active). In addition, the Potency entry in test [2], in [3], in test [4] and in test [7] was “inactive” in each case. Also, the outcome in test [5] and in [6] was inactive.
On to `CC(=O)[C@@]1(O)CC[C@H]2[C@@H]3C[C@H](C)C4=CC(=O)CC[C@]4(C)[C@H]3CC[C@@]21C`, for which the Potency result in test [8] and in test [3] was “inactive” throughout.
On to `C[C@H]1C[C@@H]2[C@H]([C@@H](O)C[C@@]3(C)[C@H]2CC[C@]3(O)C(=O)CO)[C@@]2(C)C=CC(=O)C=C12`, for which the Potency result in test [8] and in test [3] was “inactive” each time.
Regarding `NC(N)=NCCCCN=C(N)N`, the Potency entry in test [1], in [2], in [3] and in test [7] was “inactive” throughout. Also, the call in test [6] was inactive.
With `Nc1ncnc2n[nH]c(Nc3ccc(F)cc3)c12`, the Potency entry in test [1], in [2], in test [3] and in [4] was “inactive” throughout. Also, the result in test [5] and in test [6] was inactive.
For `CC[C@@]1(O)C(=O)OCc2c1cc1n(c2=O)Cc2c-1nc1ccccc1c2/C=N/OC(C)(C)C`, the Potency in test [8] was 1.87 µM (active); in test [3], 14.4 µM (active); in [9] it was 0.745 µM (active).
Take `N[C@@H](Cn1ccc(=O)c(O)c1)C(=O)O`: the Potency result in test [1], in test [2] and in test [7] was “inactive” in each case. Also, the activity change, negative = inhibition in [4] is 13% [at 11.5 µM]. For the same compound, in test [5], the outcome was “inactive [at 4.91 µM]”. In addition, the call in test [6] was inactive.
As for `CCc1cc2cc(OC)c(OC)cc2c(Cc2ccccc2)n1`, the Potency result in test [8], in test [3] and in [9] was “inactive” each time.
For `Cc1cc(OCCOCC[N+](C)(C)Cc2ccccc2)ccc1C(C)(C)CC(C)(C)C`, in test [8], the Potency is 20.9 µM (active).
Consider `C[C@]12CCC(=O)C=C1CC[C@@H]1[C@@H]2[C@@H](O)C[C@@]2(C)[C@H]1CC[C@]2(O)C(=O)COC(=O)CCC(=O)O`, for which the Potency entry in test [8] and in [3] was “inactive” in each case.
With `C[C@H]1C[C@H]2[C@@H]3CCC4=CC(=O)C=C[C@]4(C)[C@H]3C(=O)C[C@]2(C)[C@@]1(O)C(=O)CO`, the Potency result in [8], in test [3] and in test [9] was “inactive” throughout.
`Cn1cnc2c(NCc3ccccc3)nc(NCCO)nc21`: the Potency result in test [1], in test [2] and in [3] was “inactive” in each case. In addition, in [6], the compound was classed as inactive.
Take `CCCC(=O)O[C@]1(C(=O)CCl)[C@@H](C)C[C@H]2[C@@H]3CCC4=CC(=O)C=C[C@]4(C)[C@@]3(F)C(=O)C[C@@]21C`: the Potency result in test [8], in test [3] and in test [9] was “inactive” in each case.
With `CC(C)N(CCC(=O)c1ccc2ccccc2c1)Cc1ccccc1`, the Potency result in test [1] and in test [3] was “inactive” each time. In addition, the Potency is 26.7 µM (active) in [2] and 12.6 µM (active) in test [7]. Also, the outcome in [5] was inactive.
With `CO[C@@H]1[C@@H](OC)[C@H](C)[C@@](O)(CC(=O)O)O[C@H]1[C@H](C)[C@H]1O[C@@]2(CC[C@@](C)([C@H]3CC[C@@](C)([C@@H]4O[C@@H]([C@H]5O[C@](C)(O)[C@H](C)C[C@@H]5C)C[C@@H]4OC4C[C@H](OC)[C@@H](OC)[C@H](C)O4)O3)O2)C[C@H](O)[C@H]1C` (stereo not given in full), the Potency in test [8] was 1.48 µM (active). Moreover, the Potency entry in [3] and in [9] was “inactive” throughout.
On to `CN(C)CCN(Cc1ccsc1)c1ccccn1`, for which the Potency result in [8] and in test [3] was “inactive” in each case.
`CC(=O)OCC(=O)[C@@]1(O)CCC2C3CCC4=CC(=O)CC[C@]4(C)C3[C@@H](O)C[C@@]21C` (stereo not given in full): the Potency result in [8] and in test [9] was “inactive” each time.
For the compound `O=C1NC(c2cccc([N+](=O)[O-])c2)=CCN1c1ccccc1O`, in test [1], the Potency was 50.1 µM (active). In addition, the Potency entry in test [2], in test [3], in test [4] and in test [7] was “inactive” throughout. The call in test [5] and in test [6] was inactive.
Turning to `N=C(N)c1ccc(OCCCOc2ccc(C(=N)N)cc2)cc1`, the Potency entry in [8], in test [3] and in test [9] was “inactive” each time.
For `O=[N+]([O-])c1ccc(O)c2ncccc12`, the Potency in test [8] was 9.35 µM (active). For the same compound, the Potency entry in [3] and in test [9] was “inactive” in each case.
As for `CCCCC(=O)OCC(=O)[C@H]1[C@H](C)C[C@H]2[C@@H]3C[C@H](F)C4=CC(=O)C=C[C@]4(C)[C@@]3(F)[C@@H](O)C[C@@]21C`, the Potency result in test [8] and in test [3] was “inactive” in each case.
For the compound `CC(C)(C)CC(=O)OCC(=O)[C@@]1(O)CC[C@H]2[C@@H]3CCC4=CC(=O)C=C[C@]4(C)[C@H]3[C@@H](O)C[C@@]21C`, the Potency result in [8] and in test [3] was “inactive” in each case.
`Cc1nn(-c2ccccc2)c(C)c1/C=N/N1CCN(Cc2ccccc2)CC1`: the Potency in [1] is 15.8 µM (active). Besides, the Potency result in test [2], in test [4] and in test [7] was “inactive” throughout. In addition, the outcome in [5] and in test [6] was inactive.
`Clc1ccc2c(c1)N=C(N1CCNCC1)c1ccccc1N2`: the Potency entry in test [1], in test [2], in test [3], in test [4] and in test [7] was “inactive” each time. Further, the result in test [5] and in test [6] was inactive.
As to `Nc1c2ccccc2nc2ccccc12`, the Potency was 8.33 µM (active) in [8] and 35.5 µM (active) in [3]. For the same compound, the Potency result in test [9] is “inactive”.
Regarding `CCCC(=O)O[C@]1(C(=O)COC(=O)CC)CC[C@H]2[C@@H]3CCC4=CC(=O)CC[C@]4(C)[C@H]3[C@@H](O)C[C@@]21C`, the Potency result in [8] was “inactive”.
For the compound `CCCCC(CC)CNC(=O)CC(C)OC(=O)CCC(=O)O` (stereo not given), the Potency entry in test [8] and in test [3] was “inactive” each time.
Turning to `CCOC(=O)O[C@]1(C(=O)OCCl)CC[C@H]2[C@@H]3CCC4=CC(=O)C=C[C@]4(C)[C@H]3[C@@H](O)C[C@@]21C`, the Potency result in test [8], in test [3] and in test [9] was “inactive” throughout.
With `COc1c(N2C[C@@H]3CCCN[C@@H]3C2)c(F)cc2c(=O)c(C(=O)O)cn(C3CC3)c12`, the Potency in test [3] is 14.4 µM (active).
The same measure, in the same setting: the entry for `CC[C@@H]([C@H](C)O)n1ncn(-c2ccc(N3CCN(c4ccc(OC[C@@H]5CO[C@@](Cn6cncn6)(c6ccc(F)cc6F)C5)cc4)CC3)cc2)c1=O` is “inactive”.
